# ChEMBL document CHEMBL1157539, “Thousands of chemical starting points for antimalarial lead identification” (Nature, 2010)
# Test system: Plasmodium falciparum
# Assay: GSK_TCMDC: Inhibition of Plasmodium falciparum Dd2 in whole red blood cells, using parasite LDH activity as an index of growth. Test compounds present at 2uM
# Assay type: functional
row,Structure (SMILES),Inhibition
1,CCCC(=O)Nc1ccc(OCCCCN(Cc2ccccc2C(F)(F)F)c2ccc(C(F)(F)F)c(C#N)c2)cc1,94%
2,O=C(/C=C/C=C/c1ccc(Cl)c(Cl)c1)NCCCCCN1CCCC2CCCCC21 (centres undefined),48%
3,COc1ccccc1N1CCN(CCCCNC(=O)c2ccc(NC(=O)c3cc4ccccc4o3)cc2)CC1,2%
4,COc1ccc(-c2cccc(NC(=O)c3cccc(C#N)c3)c2)cc1CN(C)CCO.O=C(O)C(F)(F)F,30%
5,COc1ccc(-c2cc(C(=O)N3CCc4ccccc43)c3ccccc3n2)cc1OC,48%
6,CCCNCc1ccc(-c2ccc(CN(C(=O)c3nn(-c4ccccc4)nc3C)C3CC3)cc2)nc1.O=C(O)C(F)(F)F,0%
7,CC(=O)Nc1nc(C(=O)Nc2cccc(-c3ccc(-c4nc5cc(F)ccc5[nH]4)cc3)c2)cs1,32%
8,CCc1nc2nc(C)cc(Nc3cc(C)cc(C)c3)n2n1,96%
9,Cc1ccn2c(N(Cc3ccccc3)C(=O)c3ccc(Cl)c(Cl)c3)c(-c3ccccc3)nc2c1,0%
10,Cn1cnc2nc(NCCc3ccccc3)nc(NCc3cccc4ccccc34)c21,98%
11,Cc1cc(N/N=C/c2ccccc2[N+](=O)[O-])c2cc(F)ccc2n1,100%
12,Cc1cc(OCCCn2ccnc2)ccc1-c1csc(/N=C(\N)NCc2ccccc2)n1,42%
13,CC(C)Cc1cn(-c2nc(-c3nc4ccccc4[nH]3)cs2)c2cc(Cl)ccc12.Cl,68%
14,Cc1cc(CNC(c2ccccc2)C2CCC2)cc(C)c1O (centres undefined),48%
